# In ChEMBL document CHEMBL3433997, “St. Jude Leishmania screening dataset” (2016):
# Legend:
# Format in all cases: functional
# [1] = target: Solute carrier family 2, facilitated glucose transporter member 1 (Homo sapiens) (UniProt P11166); assay: ST_JUDE_LEISH: Cytotoxicity at 2uM final concentration against transgenic Leishmania Mexicana promastigotes LmGLUT1 that are glucose transport deficient and complemented with the human glucose transporter GLUT1. Activity is measured by DNA content using SYBR green in vitro
# Chain of Solute carrier family 2, facilitated glucose transporter member 1 (Homo sapiens) (P11166 whole entry): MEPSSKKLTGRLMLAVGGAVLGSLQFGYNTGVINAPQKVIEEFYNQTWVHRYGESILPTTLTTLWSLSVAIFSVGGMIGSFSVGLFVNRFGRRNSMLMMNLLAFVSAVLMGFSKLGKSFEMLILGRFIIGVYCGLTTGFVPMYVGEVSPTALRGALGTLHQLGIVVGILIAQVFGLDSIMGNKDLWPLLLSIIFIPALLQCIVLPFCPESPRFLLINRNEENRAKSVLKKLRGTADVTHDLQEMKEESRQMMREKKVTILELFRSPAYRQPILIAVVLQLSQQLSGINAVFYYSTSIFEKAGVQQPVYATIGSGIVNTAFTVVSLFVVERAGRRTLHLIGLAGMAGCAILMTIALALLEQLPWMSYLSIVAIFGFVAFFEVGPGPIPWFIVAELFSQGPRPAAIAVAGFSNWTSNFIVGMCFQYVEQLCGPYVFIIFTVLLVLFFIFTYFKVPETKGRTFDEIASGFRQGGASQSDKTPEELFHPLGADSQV
# [2] = target: Hexose transporter 1 (Plasmodium falciparum) (UniProt O97467); assay: ST_JUDE_LEISH: Cytotoxicity at 2uM final concentration against transgenic Leishmania Mexicana promastigotes LmPfHT that are glucose transport deficient and complemented with the Plasmodium falciparum hexose transporter. Activity is measured by DNA content using SYBR green in vitro
# [3] = target: Glucose transporter (Leishmania mexicana) (UniProt O61059); assay: ST_JUDE_LEISH: Cytotoxicity at 2uM final concentration against transgenic Leishmania Mexicana promastigotes LmGT2 that are glucose transport deficient and complemented with the L. Mexicana glucose transporter 2. Activity is measured by DNA content using SYBR green in vitro
SMILES,inhibition [1] [%],inhibition [2] [%],inhibition [3] [%]
O=C(NCCCCCN1CCC(c2c[nH]c3ccccc23)CC1)c1ccc(-c2cccnc2)cc1,1.86,0.85,1.15
CC(Sc1nc(-c2ccccc2)c(-c2ccccc2)o1)C(=O)NC1CC1 (centres undefined),-2,1.75,0.3
Oc1cc(NCc2ccccc2NCc2ccc(Cl)c(Cl)c2)nc2ccccc12,2.41,3.68,3.11
Clc1ccc(CNc2ccnc(NCc3ccc4c(c3)OCCCO4)n2)c(Cl)c1,4.44,5.76,3.69
Cc1cc(C2CCN(CCCCNC(=O)c3ccc(-c4ccc(C(F)(F)F)cc4)cc3)CC2)c(C)cc1OCC#N,-0.43,1.3,-0.09
O=S(=O)(NCCN1CCCC1)c1ccc(-c2ccc(CNCc3ccsc3)cc2)cc1F,8.07,1.33,-0.2
CN(CCCN(C)c1cc(NC(=O)c2ccc(F)cc2)ccn1)Cc1cccc(F)c1,5,5.98,4.86
O=C(Nc1cccc(OC2CCN(Cc3ccc(F)cc3)CC2)c1)c1ccc(C(F)(F)F)cc1,0.28,0.67,0.79
O=C(NC1CCN(Cc2ccccc2)CC1)c1cccc(-c2cc3cc(Cl)c(Cl)cc3[nH]2)c1,2.36,-1.61,-0.91
CCC(CCON1C(N)=NC(N)=NC1(C)C)c1ccc(Cl)cc1 (centres undefined),4.18,1.03,2.41
CCCOc1ccccc1-c1nc2[nH]c3c(c2c(=O)[nH]1)CCN(C)C3,-1.19,-0.54,-1.12
COc1cc2nc(N3CCN(C(=O)c4cccc(I)c4)CC3)nc(N)c2cc1OC,5.23,3.9,-0.04
C[C@@H](N)C#Cc1cc2c(Nc3ccc(OCc4cccc(F)c4)c(Cl)c3)ncnc2s1,2.5,4.76,2.27
CCc1nc2ccc(C(=O)OC)nc2n1Cc1ccc2oc(-c3ccccc3N)c(Br)c2c1,2.91,2.33,1.6
O=S(=O)(Nc1cccc(CCN2CCC(N3CCCCC3)CC2)c1)c1ccc(Oc2ccccc2)cc1,4.33,4.71,2.69
O=C1C2C(c3ccc(Cl)c(Cl)c3)N3CC(OCc4ccccc4)CC3(C(=O)O)C2C(=O)N1c1ccc(Br)cc1 (centres undefined),4.62,4.75,3.46
Cc1cccc2nc(-c3cccc(-c4cccc(CNCC5CCCO5)c4)c3)[nH]c12 (centres undefined),1.16,0.17,1.17

SMILES,inhibition [1] [%],inhibition [2] [%],inhibition [3] [%]
O=C(Nc1ccc(Cn2nc(Cl)c(N3CCCNCC3)cc2=O)cc1)c1ccc(-c2ccccc2)cc1,7.36,5.68,4.52
Cc1cccc(Cn2c(C(N)=O)nn(-c3ccc([N+](=O)[O-])cc3C#N)c2=S)c1,11.5,11.7,11.7
COc1cc2nc(N(C)C)nc(Nc3ccc(OCc4ccccc4)cc3)c2cc1OC,0.24,1.34,-0.07
O=C(Nc1cccc(CN2CCN(C(=O)c3cccc(F)c3)CC2)c1)c1cccs1,0.66,1.04,-0.67
Cc1noc(C)c1-c1ccc(C(=C2CCCCCC2)c2ccc(O)cc2)cc1,3.18,3.88,4.06
COc1nc2c(CCN3CC[C@H](NCc4ccc5c(c4)NC(=O)CO5)[C@H](O)C3)c(Cl)cnc2cc1F,6.64,7.74,4.24
COc1ccc2nc3cc(Cl)ccc3c(Nc3ccc(O)c(CNC(C)C)c3)c2c1,0.29,0.43,2.23
COc1ccc(CNC2CCN(c3ccc(NC(=O)c4cccc(Cl)c4)cc3)CC2)cc1OC,2.25,1.47,0.61
Fc1ccc2[nH]c(-c3ccc(-c4ccc(CNCc5ccccc5)cc4)cc3)nc2c1,12.6,8.67,6.7
CCCC(C)Nc1nc(C)cc(N[C@@H](Cc2ccccc2)C(=O)NCc2ccc(C)cc2)n1 (some centres undefined),9.97,9.09,4.86
CN1CCN(c2ccnc3ccc(NC(=O)Nc4cccc(C#N)c4)cc23)CC1,1.6,2.57,2.19
CCOC(=O)c1ccc2[nH]c(-c3ccc(C(=O)NCc4ccc(C(C)(C)C)cc4)cc3)nc2c1,4.63,2.27,1.02
COc1c(OC)c(OC)c2ccccc2c1CNCCCCCCNCc1c(OC)c(OC)c(OC)c2ccccc12,7.56,7.58,0.02
CCC(N)(C#Cc1ccc(-c2c(C)[nH]c(C)c(Br)c2=O)cc1)CC,2.45,2.05,0.36
NCCCCNc1cc(-c2ccnc(Nc3cccc(Cl)c3)n2)ccn1,60.5,71.8,76.5
Cc1cc(C(=O)CN2C(=O)NC3(CCOc4ccccc43)C2=O)c(C)n1Cc1ccc(F)cc1 (centres undefined),3.91,2.31,1.1
